# Results: the supplement of paper PMC9694430
# Legend:
# Test in all cases: thermal shift delta Tm vs DMSO control; higher = stronger stabilization (binding)
# Settings in all cases: 12.5 µM; protein concentration 2 µM
# [1] = test system: LOC_OS02G45750-cb003
# Method in brief: (§1)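 Thermal shift values come from differential scanning fluorimetry on purified rice kinase domains made in E. coli, with melting temperatures obtained from Boltzmann fits. Samples of 19.5 μl held 2 μM kinase, 100 mM potassium phosphate pH 7.5, 150 mM NaCl, 10% glycerol, 5 × SYPRO Orange and compound in DMSO, and were heated from 25°C to 95°C at 0.05°C/s. Each shift is a triplicate mean relative to the DMSO-only protein sample.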
# [2] = test system: LOC_OS02G54510-cb004
# Method in brief: as §1
# [3] = test system: LOC_OS03G04050-cb001
# Method in brief: as §1
# [4] = test system: LOC_OS03G12390-cb001
# Method in brief: as §1
# [5] = test system: LOC_OS03G27990-cb004
# Method in brief: as §1
# [6] = test system: LOC_OS03G50450-cb001
# Method in brief: as §1
# [7] = test system: LOC_OS03G50810-cb003
# Method in brief: as §1
# [8] = test system: LOC_OS04G35114-cb001
# Method in brief: as §1
# [9] = test system: T1, LOC_OS04G38480-cb003
# T1 sequence (whole entry): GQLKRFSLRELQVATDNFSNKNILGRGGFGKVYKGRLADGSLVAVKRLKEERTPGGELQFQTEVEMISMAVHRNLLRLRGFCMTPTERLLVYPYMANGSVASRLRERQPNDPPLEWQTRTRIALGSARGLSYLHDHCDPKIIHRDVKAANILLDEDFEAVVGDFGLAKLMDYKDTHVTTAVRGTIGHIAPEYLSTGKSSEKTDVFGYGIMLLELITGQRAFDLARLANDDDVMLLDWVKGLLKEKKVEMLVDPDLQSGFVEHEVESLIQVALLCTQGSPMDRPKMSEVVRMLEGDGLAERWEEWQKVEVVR
# Method in brief: as §1
# [10] = test system: T2, LOC_OS04G41100-cb001
# T2 sequence (whole entry): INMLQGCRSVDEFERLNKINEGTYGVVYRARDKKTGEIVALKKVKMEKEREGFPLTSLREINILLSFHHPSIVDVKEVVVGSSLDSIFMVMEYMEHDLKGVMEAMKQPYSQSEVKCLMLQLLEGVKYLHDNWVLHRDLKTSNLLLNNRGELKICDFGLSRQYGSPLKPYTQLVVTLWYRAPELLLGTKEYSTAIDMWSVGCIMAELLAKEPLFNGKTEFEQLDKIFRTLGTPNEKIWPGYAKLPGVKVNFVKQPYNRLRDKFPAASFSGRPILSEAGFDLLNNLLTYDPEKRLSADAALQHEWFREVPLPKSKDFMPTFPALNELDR
# Method in brief: as §1
# 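Also: purified Escherichia coli-expressed rice kinase domain construct.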
Structure (SMILES),thermal shift delta Tm [1] [°C],thermal shift delta Tm [2] [°C],thermal shift delta Tm [3] [°C],thermal shift delta Tm [4] [°C],thermal shift delta Tm [5] [°C],thermal shift delta Tm [6] [°C],thermal shift delta Tm [7] [°C],thermal shift delta Tm [8] [°C],thermal shift delta Tm [9] [°C],thermal shift delta Tm [10] [°C]
Cc1cccc(Nc2nc(NC3CCCCC3N)ncc2C(N)=O)c1 (stereo not given),0.65,1.67,0.03,2.43,3.15,4.23,1.34,0.3,1.83,0.73
C=CC(=O)Nc1ccc2ncnc(Nc3ccc(OCc4cccc(F)c4)c(Cl)c3)c2c1,2.15,0.29,1.39,2.82,1.09,1.56,1.76,1.62,4.58,1.61
CCC(=O)Nc1cccc(Oc2nc(Nc3ccc(N4CCN(C)CC4)cc3OC)ncc2Cl)c1,1.13,-0.03,0.41,2.35,0.56,0.69,1.06,0.8,1.83,0.39
CS(=O)(=O)c1ccc(-c2cnc(N)c(C(=O)Nc3ccccc3)n2)cc1,4.49,0.26,0.2,0.62,0.7,0.18,0.94,3.32,1.11,0.38
O=C1c2c(O)cc(O)cc2OC(c2ccc(O)c(O)c2)C1O (stereo not given) [Taxifolin (Dihydroquercetin)],0.74,-0.16,0.4,0.47,0.2,0.2,0.08,0.29,0.17,0.5
O=C(Nc1cc(C(F)(F)F)cc(C(F)(F)F)c1)c1cc(Cl)ccc1O,0.1,-0.16,0.55,1.46,0.24,0.5,0.7,0.29,0.16,0.52
COc1cc2nccc(Oc3ccc(NC(=O)c4cn(C(C)C)c(=O)n(-c5ccc(F)cc5)c4=O)cc3F)c2cc1OC,1.35,0.3,0.61,0.23,0.52,0.71,1.15,0.49,3.7,0.44
Cn1c(=O)c(Oc2ccc(F)cc2F)cc2cnc(NC(CCO)CCO)nc21,0.76,0.53,0.43,-0.19,0.49,0.26,0.46,0.71,0.93,0.09
O=C(NC(NC(=S)Nc1ccc(F)c([N+](=O)[O-])c1)C(Cl)(Cl)Cl)C(c1ccccc1)c1ccccc1 (stereo not given),0.8,1.3,1.21,1.23,0.49,0.84,1.45,1.31,3.23,0.88
Fc1ccc2[nH]ccc2c1-c1nc(N2CCOCC2)c2sc(CN3CCN(CC4CC4)CC3)cc2n1,0,-0.03,0.21,0.01,0,-0.17,1.38,0.63,0.91,0.18
O=c1c(O)c(-c2cc(O)c(O)c(O)c2)oc2cc(O)cc(O)c12 [Myricetin],0.6,-0.42,1.12,1.2,1.89,2.61,-0.73,2.51,3.89,0.92
Cc1cc(N2CCOCC2)cc2[nH]c(-c3c(NC[C@@H](O)c4cccc(Cl)c4)cc[nH]c3=O)nc12,3.33,2.85,0.49,5.81,1.27,4.61,3.54,4.79,-0.48,0.77
CCn1c(=O)c(-c2ccc(-c3cncs3)cc2Cl)cc2cnc(Nc3ccc(N4CCN(C)CC4)cc3)nc21,1.17,0.43,0.71,-0.41,0.34,1.1,0.27,0.85,0.15,0.58
O=c1[nH]nc(Sc2ncc([N+](=O)[O-])s2)n1-c1ccc2c(c1)OCCO2,1.36,-0.1,0.22,-1.14,0.03,0.84,-0.33,0.5,3.06,-0.54
N#Cc1c(O)c2c(-c3ccc(-c4ccccc4O)cc3)csc2[nH]c1=O,1.29,0.51,0.84,0.75,0.45,0.66,0.88,0.58,1.99,0.62
Cc1nc2ccc(-n3ncc(C(=O)c4cc5ccccc5[nH]4)c3N)cc2[nH]1,2.94,4.14,0.05,1.25,0.29,-0.16,0.75,3.8,0.93,-0.16
Cc1c[nH]c2nc(Nc3ccc(N4CCN(C)CC4)c(F)c3)nc(-c3cccc(CC#N)c3)c12,11.6,3.94,0.91,13,8.79,8.2,9.84,12.4,6.06,1.61
CONC(=O)c1ccccc1Nc1cc(Nc2cc(C)nn2C(C)C)ncc1Cl,1.44,0.08,0.47,1.86,0.55,0.47,1.12,0.79,2.41,0.42
